This is an account of results in PubChem BioAssay AID449768 (Vanderbilt High Throughput Screening Facility, 2010).

Each structure is given as a SMILES string. In all, about 110,000 compounds went through this assay and about 1,400 (1.3%) were called active. This is one part of a sample in which actives are shown more often than they occur.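 Rule for the calls: active = Z score or B-score, a plate-position-corrected score, falls beyond the plate's 99.7% confidence bounds, in either direction; inactive = both scores lie inside the 99.7% bounds.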

Sequence of Sodium-dependent dopamine transporter (Homo sapiens) (Q01959 whole entry, looked up): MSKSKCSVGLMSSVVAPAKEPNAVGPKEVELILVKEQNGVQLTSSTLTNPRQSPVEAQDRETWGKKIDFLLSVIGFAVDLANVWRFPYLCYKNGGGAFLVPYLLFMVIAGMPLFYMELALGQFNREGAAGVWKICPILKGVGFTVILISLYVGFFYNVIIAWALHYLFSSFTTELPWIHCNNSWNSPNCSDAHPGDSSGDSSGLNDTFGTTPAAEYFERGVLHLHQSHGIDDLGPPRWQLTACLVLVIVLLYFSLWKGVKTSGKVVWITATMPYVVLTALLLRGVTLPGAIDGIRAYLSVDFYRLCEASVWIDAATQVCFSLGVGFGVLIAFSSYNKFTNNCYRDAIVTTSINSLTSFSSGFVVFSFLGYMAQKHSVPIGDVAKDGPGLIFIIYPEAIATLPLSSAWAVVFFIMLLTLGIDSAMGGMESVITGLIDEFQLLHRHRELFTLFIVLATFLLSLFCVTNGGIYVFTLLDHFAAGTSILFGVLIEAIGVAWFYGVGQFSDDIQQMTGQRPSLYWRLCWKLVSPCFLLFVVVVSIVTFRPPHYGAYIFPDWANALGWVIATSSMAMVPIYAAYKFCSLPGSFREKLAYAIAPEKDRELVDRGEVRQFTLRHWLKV

This assay has as its target Sodium-dependent dopamine transporter (Homo sapiens) (UniProt Q01959). The assay can be described thus: changed hDAT dopamine uptake under cocaine IC80, either direction, primary screen, cocaine antagonist project, cell-based, LLC-PK1 hDAT, [14C]-dopamine uptake, MLSMR (AID 449768).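 Note: scored against the spread of the other compound wells on the same plate.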 The conditions noted are these: LLC-PK1 hDAT cells, [14C]-dopamine uptake with cocaine IC80; at 10 µM; actives deviate in either direction.
`COC(=O)C(C)n1cnc2c(nnn2-c2cccc(Cl)c2)c1=O` (centres undefined): the B-score is -0.668 (inactive).

In the case of `COC(=O)C1=C(C(=O)OC)[C@@H]2N(C)c3ccccc3[C@@]23C[C@@H](C(=O)OC)N(C(C)=O)C3=N1`, the B-score was -0.544 (inactive).

Consider `C1=C(CCNc2ncnc3c2cnn3-c2ccccc2)CCCC1`, for which the B-score is 1.22 (inactive).

For the molecule `CCOC(=O)c1sc(NC(=O)c2ccncc2)nc1C`, the B-score is 0.297 (inactive).

Consider `Cc1ccc(S(=O)(=O)C(C#N)c2nc3ccccc3nc2N2CCCC2)cc1C` (centres undefined), for which the B-score is 1.69 (inactive).

Regarding `C=CCNC(=O)c1ccc2c3n(nc2c1)-c1ccc(C)cc1CO3`, the B-score was -0.154 (inactive).

As to `O=C(Nc1ccccc1[N+](=O)[O-])C1C(c2ccccc2)=C1c1ccccc1`, the B-score was -0.499 (inactive).

Turning to `O=C1CC2(CCCC2)Oc2ccc(Cl)cc21`, the B-score is 0.175 (inactive).

Regarding `Cc1nc(SCC(=O)N2CCc3ccccc3C2)c2c(C)c(C)sc2n1`, the B-score was 2.48 (inactive).

For `C=CCOC(=O)C1=C[C@H](c2ccc(Br)cc2)C[C@H](OCCCCO)O1`, the B-score was -0.239 (inactive).

Take `Cc1ccc(OCC(=O)Nc2ccc(-c3nc4ncccc4o3)cc2)cc1`: the B-score was -8.77 (active).

As for `COc1ccccc1NC(=O)CSc1nnc(-c2ccoc2C)n1CCc1ccccc1`, the B-score was 2.44 (active).

With `Cc1ccc(OCC(=O)Nc2ccc(-c3nnc(-c4ccco4)o3)cc2)cc1`, the B-score is -0.0188 (inactive).

Take `CCCn1c(SCC(=O)Nc2cccc(C(=O)OCC)c2)nnc1-c1ccoc1C`: the B-score was -0.483 (inactive).

In the case of `Cc1nc(-c2ccc(Cl)cc2)sc1C1(C)CC(c2ccccc2F)=NO1` (centres undefined), the B-score was -0.519 (inactive).

For the molecule `Cc1cn(C)c(=O)n(C)c1=O`, the B-score was -1.72 (inactive).

On to `COc1ccccc1C1=CC(=O)CCC1`, for which the B-score was -0.483 (inactive).

Take `COc1cc2[nH]c(=O)n(CCC(=O)NC3CCN(Cc4ccccc4)CC3)c(=O)c2cc1OC`: the B-score was 3.31 (active).

Regarding `CS(=O)(=O)c1ccc2nc(NC(=O)C3CCCCC3)sc2c1`, the B-score was 2.38 (inactive).

As to `COc1ccc(F)cc1S(=O)(=O)Nc1ccc2c(c1)OCO2`, the B-score is -0.037 (inactive).

For `COC(C[C@@H](O)[C@H](C)[C@H](O)COCc1ccccc1)OC`, the B-score is -0.281 (inactive).

For the molecule `CCOC(=O)c1cc(-c2nnc(-c3cc(OC)c(OC)c(OC)c3)o2)c(C)nc1C`, the B-score is 1.41 (active).

As to `COC(C[C@H](O)CC(=O)[C@@H](C)OCc1ccccc1)OC`, the B-score is -0.99 (inactive).

For `C#CCOCCOCCOCCNc1nc(N2CCN(C(=O)[C@H](CCC(=O)O)n3cc(C(N)CO)nn3)CC2)nc(N2CCN(C(=O)[C@H](CCCCN)n3cc(C(N)CC(C)C)nn3)CC2)n1` (some centres undefined), the B-score was -0.496 (inactive).

Turning to `CCO[C@@H]1OC(C(N)=O)=C[C@H](c2ccc(Br)cc2)[C@H]1CCCO`, the B-score is -0.185 (inactive).

Turning to `CC(=O)c1sc(NC(=O)c2cccc3ccccc23)nc1C`, the B-score is 1.43 (inactive).

Consider `CCCCN1C(N)=NC[C@@H]1Cc1ccccc1`, for which the B-score was -0.466 (inactive).

For the molecule `Cc1cc(C)cc(NC(=S)NCCc2c[nH]c3ccccc23)c1`, the B-score is 2.31 (inactive).

On to `COC(=O)CCCC1=CC2=CC(=O)C(C)(OC(=O)c3cccs3)C(=O)C2=CN1CC1CC1` (centres undefined), for which the B-score was -0.726 (inactive).

`CC(=O)Nc1sc2c(c1C(c1cccc(F)c1)N1CCN(CCO)CC1)CCCC2` (centres undefined): the B-score is 0.298 (inactive).

As for `COc1ccc(CNC(=O)C2(CC3CC(c4ccccc4)=NO3)CCN(C(=O)c3cccc(O)c3)CC2)cc1` (centres undefined), the B-score is 0.0185 (inactive).

With `COC(=O)c1ccc(NC(=O)C23CC4CC(C2)CC(n2cnc(Cl)n2)(C4)C3)cc1`, the B-score is -1.17 (inactive).

As for `C[C@@H]1CC[C@]2(O[C@@H](CCO)C[C@H](O)[C@H]2O)O1`, the B-score is -0.347 (inactive).

For the molecule `N/C(=N\OC(=O)Nc1ccc(Cl)c(Cl)c1)c1ncc(C(F)(F)F)cc1Cl`, the B-score is 0.438 (inactive).

With `CC1(c2nnc(-c3ccncc3)o2)CC(c2cccnc2)=NO1` (centres undefined), the B-score is -0.313 (inactive).

Regarding `O=C(NC(Nc1nc2ccc([N+](=O)[O-])cc2s1)(C(F)(F)F)C(F)(F)F)c1ccccc1`, the B-score was -6.22 (active).

In the case of `COC(=O)C1=C(C)Nc2ncnn2C1c1cccnc1` (centres undefined), the B-score is 0.0386 (inactive).

Regarding `CCOC(=O)C1=C(C)NC(C)=C(C(=O)OCC)C1c1ccccn1`, the B-score is -1.62 (inactive).

In the case of `Cn1ccnc1-c1nnn(-c2ccc(F)cc2)n1`, the B-score was -0.732 (inactive).

Turning to `O=[N+]([O-])c1ccccc1NCc1ccc(Cl)cc1`, the B-score is -0.347 (inactive).

For `O=C1N[C@H](Cc2ccccc2)C(=O)N[C@H]1Cc1cn(S(=O)(=O)c2ccccc2)c2ccccc12`, the B-score is -1.21 (inactive).

For `CCc1ccc(NC(=O)CSc2nc3ccccc3c(=O)n2CCN2CCOCC2)cc1`, the B-score was 0.477 (inactive).

For `CCN1C(=O)N[C@@H](CCc2ccccc2)C(C(=O)OC)=C1C`, the B-score was 0.0945 (inactive).

As for `COCC(=O)Nc1nnc(COc2ccccc2)s1`, the B-score is -0.411 (inactive).

Consider `CCC(=O)NCCc1nc2ccccc2n1CC`, for which the B-score was -0.73 (inactive).

Turning to `NC(=O)CC[C@@H]1NC(=O)[C@@H]2CCCN2C(=O)c2cc([N+](=O)[O-])cc(F)c2NCCC[C@@H](C(N)=O)NC1=O`, the B-score is -0.0519 (inactive).

`Cc1c(C(=O)N2CCOCC2)[nH]c2ccc(OCc3ccccc3)cc12`: the B-score is 2.65 (active).

For the molecule `Cc1nc(SCC(=O)N2CC(=O)Nc3ccccc32)c2c(C)c(C)sc2n1`, the B-score was 2.75 (active).

As to `CC1(C)OC(=O)N2CCc3ccccc3C21C` (centres undefined), the B-score was -8.52 (active).

On to `CCc1ccc2ncc(C(=O)c3ccccc3)c(N3CCOCC3)c2c1`, for which the B-score was 2.66 (active).

Regarding `Cc1ccccc1NC(=O)c1cc(S(=O)(=O)N2CCOCC2)cs1`, the B-score is -3.41 (active).

With `O=C(NCCC1=CCCCC1)C1CCN(Cc2cnn(-c3ccccc3)c2-n2cccc2)CC1`, the B-score is 3.85 (active).

For `C#Cc1ccc([C@@H]2C=C(C(=O)O)O[C@H](OCCCCO)C2)cc1`, the B-score was -0.622 (inactive).

For the molecule `Cc1ccc(NC(=O)CCN2CCc3ccccc3C2)cc1`, the B-score was 2.16 (active).

As to `OCC[C@H]1C[C@H](O)[C@@H](O)[C@]2(CCCCO2)O1`, the B-score was -1.31 (inactive).

`CCCNC(=O)Nc1ccccc1C(=O)Nc1ccc(OC)cc1`: the B-score is 1.39 (inactive).

`Cc1cc(C)n(-c2nnc(C)n2NC(=O)c2cccc(Cl)c2)n1`: the B-score was -8.7 (active).

As for `Cc1ccc2nc(NC(=O)C3CCN(S(=O)(=O)c4ccc5c(c4)oc(=O)n5C)CC3)sc2c1`, the B-score was -0.00508 (inactive).

Turning to `CC(=O)Nc1cc(C(=O)O)ccc1S(=O)(=O)c1ccc(Cl)cc1`, the B-score is -0.803 (inactive).

For the molecule `COc1ccc(N2CCN(C(=O)CCc3nc(-c4ccc(C)cc4)no3)CC2)cc1`, the B-score is 0.227 (inactive).

On to `C#CCNC(=O)[C@H](Cc1ccc(C(=O)c2ccccc2)cc1)NC(=O)OC(C)(C)C`, for which the B-score is -0.105 (inactive).

With `CCCOc1ccc(C2C(C(=O)c3ccc(C)o3)=C(O)C(=O)N2CCCn2ccnc2)cc1` (centres undefined), the B-score is 0.735 (inactive).

For the molecule `O=C(CCCCCn1c(=O)[nH]c2ccccc2c1=O)NCCc1c[nH]c2ccccc12`, the B-score was 0.015 (inactive).

As for `Cc1nc(C(=O)Nc2ccc(Cl)cc2)sc1C1(C)CC(c2ccccc2)=NO1` (centres undefined), the B-score is 0.677 (inactive).

Consider `Cc1cccc(NC(=O)c2sc3nc4c(c(-c5ccco5)c3c2N)CCC4)c1`, for which the B-score is -8.82 (active).

In the case of `C#CCOCCOCCOCCNc1nc(N2CCN(C(=O)[C@H](C(C)C)n3cc(CCO)nn3)CC2)nc(N2CCN(C(=O)[C@H](C(C)C)n3cc(CCO)nn3)CC2)n1`, the B-score was -0.703 (inactive).

As for `CCOc1cc(-c2noc(CCC(=O)N3CCOCC3)n2)ccc1OC`, the B-score was 2.65 (active).

As for `CC(C)NC(=O)NCCCCCCS(C)=O` (centres undefined), the B-score was 0.321 (inactive).

On to `Cc1nnc(NC(=O)Nc2ccc(Cl)c(Cl)c2)s1`, for which the B-score is -0.308 (inactive).

In the case of `C=C1CCN([C@H](C(=O)NCc2cc(OC)c(OC)c(OC)c2)C(C)C)S(=O)(=O)c2ccccc21`, the B-score was 1.09 (inactive).

As for `Cc1ccc(C(=O)Nc2ccccc2C(=O)NC2CCCCC2)cc1S(=O)(=O)N1CCOCC1`, the B-score is -0.00206 (inactive).

On to `Cc1cc(C)cc(OCC(=O)Nc2nc3ccc([N+](=O)[O-])cc3s2)c1`, for which the B-score is 0.303 (inactive).

In the case of `CC/C=C/C(=O)N1CC2(CC(c3cccc(NC(=O)CC)c3)=NO2)C[C@H]1C(N)=O` (some centres undefined), the B-score is 0.271 (inactive).

Consider `Cc1ccc(-c2cc(=O)c3ccc(F)cc3[nH]2)cc1`, for which the B-score was 0.343 (inactive).

Take `C[C@@H]1NC(=O)c2cc([N+](=O)[O-])cc(F)c2NCCC[C@@H](C(N)=O)NC(=O)[C@H](CC(N)=O)NC1=O`: the B-score was -0.649 (inactive).

With `COc1ccc(NC(=O)c2ccc(OC)cc2)cc1`, the B-score is -1.02 (inactive).

Consider `C[C@H]1CC[C@]2(O[C@@H](CCO)C[C@@H](O)[C@@H]2O)O1`, for which the B-score was 0.279 (inactive).

As for `N#CCc1c(C#N)c(N)nc(N2CCCC2)c1C#N`, the B-score is -0.528 (inactive).

Consider `CCSc1nc2c(c(=O)[nH]1)C(c1cccnc1)C(C(=O)OC(C)C)=C(C)N2` (centres undefined), for which the B-score is 2.12 (active).

With `C#CCOCCOCCOCCNc1nc(N2CCN(C(=O)C([C@@H](C)CC)n3cc(C(N)COC(=O)C(F)(F)F)nn3)CC2)nc(N2CCN(C(=O)[C@H](Cc3ccc(O)cc3)n3cc(C(N)[C@H](C)CC)nn3)CC2)n1` (some centres undefined), the B-score was -0.939 (inactive).

Consider `CCCCN1C(N)=NC[C@@H]1CC1CCCCC1`, for which the B-score was -1.39 (inactive).

With `CC[C@@H](C)[C@@H](C(=O)N1CCN(C(=O)OC(C)(C)C)CC1)n1cc(CCC(=O)O)nn1`, the B-score is -0.83 (inactive).

`Cc1cc(C)cc(N(C(C)C(=O)Nc2c(C)n(C)n(-c3ccccc3)c2=O)S(C)(=O)=O)c1` (centres undefined): the B-score was -0.551 (inactive).

As to `NC(=O)CC[C@@H]1NC(=O)[C@H](CO)NC(=O)c2cc([N+](=O)[O-])cc(I)c2NCC[C@@H](C(N)=O)NC1=O`, the B-score is -0.848 (inactive).
